Data: the OligoGym collection

Target: IL7
Test: pooled miR-30 sensor sort-seq; sequence = guide strand
Conditions: shRNA
Also: reference of the scale not given here.

Sequence	sensor-assay potency score (higher = more potent)
TATCTCTTGTAATAGTCTCTTT	-0.557
TTCTAGTAATACAATATGCATT	-1.23
TTGTTTGTATTCATCTTCTAGT	-0.373
TTTTCTTCCAAACTCTTTGTTG	-0.54
TTCCTTATTAGCATCACAGATA	-0.731
TAGGAAACACAAGTCATTCAGT	0.00202
TATTATTGCAACTGATACCTTA	-0.0538
TATCACAATCAGATGATGCTAC	0.423
TTTATTTTCTTCCAAACTCTTT	-0.524
TAGCATCACAGATATGTCTTTT	-0.445
TTGTAATAGTCTCTTTAGGAAA	-1.6

Target: ILDR2
Test: as above
Conditions: shRNA

Sequence	sensor-assay potency score (higher = more potent)
TGAACTTCCACTGCACAACTGC	-0.265
TTCTCTTGCTGAGAGATTGGGC	-0.528
TACTACTCGAACAGTCCTCCTG	0.188
TAGTACAGGACCTTCATGGAGT	0.283
TGAACAATCGTGATCTCTCTGC	-0.125
TAGGACTTGAACTTCCACTGCA	0.867
TACAGTAATAGAGTCCGCTGTC	0.133
TTGAAGCTACTACTCGAACAGT	-0.815
TTGTCGGGCACTGTGACCTGAA	-0.304
TCTGCATCATGAACAATCGTGA	-0.116
TAATACAGTAATAGAGTCCGCT	0.505
TTATATCTGCCTCTCATCCTTC	-0.505
